Counter-ions that a name gives are not always drawn. ± gives the standard deviation of the averaged measurements.

The test relates to Toxoplasma gondii RH (in HFF). Nature of the test: parasite growth relative to the screen mean (all compounds = 100%); higher = less inhibition of parasite growth. The conditions noted are these: 5 µM; 72 h; oxygen 21 %. An outline of the steps:
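Each value is parasite growth expressed against the screen mean, averaged over two screens, where the mean of all compounds = 100%. The screen used 5 µM final compound on confluent human foreskin fibroblasts infected with RH β-Gal–GFP Toxoplasma (MOI 1:5) within 2 h and grown 72 h at 21% O2. Parasite number was measured by a CPRG β-Gal assay against in-plate standard curves.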
`CC(C)(C)c1ccc(/C=C/C(=O)Nc2ccc3c(c2)OCCO3)cc1` came in with a parasite growth of 133.4 ± 1%.
In the case of `CC1CCN(CCCC(=O)c2ccc(F)cc2)CC1` [Melperone hydrochloride] it was 126 ± 12%.
For `Fc1ccc([C@@H]2CCNC[C@H]2COc2ccc3c(c2)OCO3)cc1` [Paroxetine maleate] the value was 39.5 ± 4%.
Consider `CC(C)(C)[N+]([O-])=Cc1ccc(S(=O)(=O)O)cc1S(=O)(=O)O`, for which the parasite growth is 86.3 ± 26%.
The compound `Clc1ccc2c(c1)N=C(N1CCNCC1)c1ccccc1N2` [N-Desmethylclozapine] displayed a parasite growth of 59.7 ± 2.8%.
For `Oc1ccc(-c2c(-c3ccccc3)nn3c(C(F)(F)F)cc(C(F)(F)F)nc23)cc1` the value was 170 ± 8.6%; for `O=C1C(=O)N(Cc2ccc(Cl)c(Cl)c2)c2ccccc21` [Apoptosis Activator 2], 120 ± 3.4%.
For `CCCCCCCC/C=C\CCCCCCCC(=O)NCc1ccc(O)c(OC)c1` [Olvanil] the value was 155 ± 38%; for `Cc1ccc2c(=O)c3ccccc3n(CCCN)c2c1C`, below 0%.
As to `O=C(O)CC/C=C\C[C@H]1CO[C@@H](c2ccccc2Cl)O[C@H]1c1ccccc1O`, the parasite growth was found to be 79.02 ± 0.65%.
`CC(=O)Nc1ccc(O)cc1` [Acetaminophen]: the parasite growth came to 105 ± 2.7%.
For `CNc1cc(OC)c(C(=O)NC2CCN(Cc3ccccc3)C2C)cc1Cl` (stereo not given) [Nemonapride], the parasite growth came out at 95.4 ± 2.2%.
On to `O=C(O)c1c(Sc2ccccc2)c2cc(Cl)ccc2n1Cc1ccc(Cl)cc1`, for which the parasite growth was determined as 88.5 ± 6.7%.
In the case of `CCC(CC)(CC(=O)Nc1cccc(/C=C/c2nc(C3CCC3)cs2)c1)C(=O)O` [Cinalukast] it was 115 ± 12%.
For `C[C@@H](CN1CC(=O)NC(=O)C1)N1CC(=O)NC(=O)C1` [Dexrazoxane hydrochloride], the parasite growth amounted to 102 ± 13%.
`O=C(/C=C/c1ccc(O)c(O)c1)O[C@H](Cc1ccc(O)c(O)c1)C(=O)O` [Rosmarinic acid] displayed a parasite growth of 110 ± 5.5%.
The compound `C[S+]([O-])c1ccc(-c2nc(-c3ccc(F)cc3)c(-c3ccncc3)[nH]2)cc1` (stereo not given) came in with a parasite growth of 8.46 ± 12%.
In the case of `COc1cc(N)c(Cl)cc1C(=O)CCC1CCN(CCNS(C)(=O)=O)CC1`, the parasite growth came to 74.1 ± 2.4%.
`C/C(=N\NC(=O)C1C(=O)NCC1c1ccccc1)c1cccc(Br)c1` (stereo not given) showed a parasite growth of 147 ± 29%.
For `Nc1nc(N)nc(-c2cc(Cl)ccc2Cl)n1` [Irsogladine maleate] the value was 127 ± 27%; for `O=C(Cc1ccccc1)Nc1nc2ccc(Cl)cc2c2nc(-c3ccco3)nn12`, 121 ± 57%.
On to `COc1ccc(CC(C)NCC(O)c2ccc(O)c(NC=O)c2)cc1` (stereo not given) [Formoterol hemifumarate], for which the parasite growth worked out at 126 ± 5.6%.
As for `CCC(NC(C)C)C(O)c1ccc(O)c2[nH]c(=O)ccc12` (stereo not given) [Procaterol hydrochloride], the parasite growth is 132 ± 21%.
For `Cc1ccc2c(c1)c1c3n2CCNC3CCC1` (stereo not given) [Pirlindole mesylate] the value was 152 ± 16%.
Compound `CN/C(=N\CCSCc1nc[nH]c1C)NC#N` [Cimetidine] registered a parasite growth of 118 ± 10%.
